Hits are enriched below; roughly 0.24% of the tested compounds scored in any of these assays.
hcGAS lum = blocks human cGAS activity | Q8N884 | recombinant h-cGAS, ATP depletion, Kinase-Glo luminescence | AID 1259398 | inhibition, % at 12.5 µM | 290,000 compounds, 0.081% hits
Target sequence (Q8N884 whole entry, looked up): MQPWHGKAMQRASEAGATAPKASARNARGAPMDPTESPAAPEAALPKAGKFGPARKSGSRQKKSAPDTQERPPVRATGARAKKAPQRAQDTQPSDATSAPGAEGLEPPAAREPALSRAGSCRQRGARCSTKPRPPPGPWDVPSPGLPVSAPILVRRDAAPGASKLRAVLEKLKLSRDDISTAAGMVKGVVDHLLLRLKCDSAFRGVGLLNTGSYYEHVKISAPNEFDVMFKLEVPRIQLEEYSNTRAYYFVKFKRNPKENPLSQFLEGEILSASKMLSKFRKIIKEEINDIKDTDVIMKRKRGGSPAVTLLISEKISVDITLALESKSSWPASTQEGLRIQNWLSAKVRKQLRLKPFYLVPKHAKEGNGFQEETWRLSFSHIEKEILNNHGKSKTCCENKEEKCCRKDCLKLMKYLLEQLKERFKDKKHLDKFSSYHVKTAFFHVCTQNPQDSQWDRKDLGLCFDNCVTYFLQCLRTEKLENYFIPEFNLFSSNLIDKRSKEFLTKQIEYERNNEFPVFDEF
mcGAS lum = inhibitors of mouse cGAS | Q8C6L5 | recombinant cGAS, Kinase-Glo ATP depletion luminescence | inhibition, % at 12.5 µM | 160,000 compounds, 0.15% hits
NPYLR7 agonist = mosquito NPYLR7 agonism; 270,000 compounds, 0.15% hits; HEK293T NPYLR7/Galpha15, GCaMP6s calcium fluorescence; activation, % at 10 µM; AID 1259423; in the data active = activation above about 40%
Of the large screens only hits and unclear results are named; the others gave an inactive call; ! = not active in a repeat. Cut-off read from the data, not from the text of the source, unless noted: active = inhibition above about 40%; inactive = the rest.

O=[N+]([O-])c1cc(O)c(O)c([N+](=O)[O-])c1	none
CCCNC(=O)CN1C(=O)CSC(c2cccc(Cl)c2)c2c(-c3ccccc3)nn(-c3ccc(OC)cc3)c21 (stereo unspecified)	none
O=c1c2c3c(sc2nc(SCCS(=O)(=O)F)n1-c1ccccc1)CCCC3	none
O=c1c2ccccc2nc(CCl)n1-c1ccc(F)cc1	mcGAS lum 48.2
Cc1ccc(/C=C2\C(=O)NC(=O)N(c3ccc(Cl)cc3)C2=O)o1	none
O=[N+]([O-])c1cc(Cl)ccc1Cl	none
O=C(COc1ccccc1)N(CCN1CCOCC1)CC(=O)N(Cc1ccc(F)cc1)Cc1ccco1	none
CCN(CCCl)CCOC(C)=O	none
COc1cccc(C(CN2CCN(C(=O)COc3ccc(Cl)cc3)CC2)OCc2ccc(C#N)cc2)c1 (stereo unspecified)	none
O=[N+]([O-])c1ccc(O)c([N+](=O)[O-])c1	hcGAS lum 72.1 (no result: mcGAS lum)
O=[N+]([O-])c1cc([As](=O)(O)O)ccc1O	hcGAS lum 83.4! (no result: mcGAS lum)
O=C(Nc1cccnc1)c1cccn(Cc2cccc(F)c2)c1=O	none (no result: mcGAS lum)
O=[N+]([O-])c1ccc(O)c(Cl)c1	none (no result: mcGAS lum)
Cc1ccc(C)n1C(Cc1cnc[nH]1)C(=O)O (stereo unspecified)	none (no result: mcGAS lum)
O=[N+]([O-])c1ccc(Cl)c2nonc12	NPYLR7 agonist 139.0
Nc1c2c(nc3sc4c(c13)CCCC4)CCCCC2	NPYLR7 agonist 42.4
CC(C)(N)C(=O)N1CCC2(CCNCC2)CC1	none (no result: mcGAS lum)
OCC1CN(C2CCC2)CC12CCNCC2 (stereo unspecified)	none (no result: NPYLR7 agonist)
CCC(NC)c1nc2ccccc2c(=O)n1-c1ccc(F)cc1 (stereo unspecified)	none (no result: mcGAS lum)
O=C1NC(=O)N(c2ccc(Cl)cc2)C(=O)/C1=C/c1ccc([N+](=O)[O-])o1	mcGAS lum 47.1

Compound activity (PubChem)
